RE007 growth inh – less growth of the S. pombe RE007 Vpr strain; S. pombe RE007 Vpr strain, BacTiter-Glo ATP luminescence, 24 h; Potency, µM (titrated, usually from 92.2 µM), for inactives: top-dose activity change, negative = less growth, usual class: inhibitors; actives 0.21% (n = 360,000); active means well fitted falling curve with a large enough effect; inconclusive means small, poorly fitted or top-dose-only effect; inactive means no such curve, though single readings can be large or run the other way; further: potency means the concentration at half of the fitted maximal effect; on the % scale 0 is the no-effect control and ±100 the full control effect; nearly all actives have a fitted effect of over 50% in size
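Fission yeast RE007 carrying one integrated HIV-1 vpr copy, seeded at OD 0.01 in PMG+AL medium with 23 nL pinned compound. Grown 24 h at 30 degrees; viability read by BacTiter-Glo luminescence after 5 min.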
TbPYK inhibitor – T. brucei pyruvate kinase inhibition; Q57TT1; TbPYK enzyme, Kinase-Glo Plus ATP luminescence, 45 min; Potency, µM (highest dose often 76.8 µM), for inactives: at the top dose activity, negative = inhibition, usual class: inhibitors; actives 0.12% (n = 410,000); further: potency means the concentration at half of the fitted maximal effect; on the % scale 0 is the no-effect control and ±100 the full control effect; nearly all actives have a fitted effect of over 50% in size
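Luminescent Kinase-Glo Plus end-point after 45 min room-temperature reaction of T. brucei pyruvate kinase started with 130 uM ADP (final). Buffer TEA 50 mM pH 7.2 with KCl, MgCl2, BSA, Tween-20; titration-based qHTS with fitted concentration-effect curves.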
LmPK inh – inhibitors of Leishmania mexicana pyruvate kinase. Q27686. purified LmPK, Kinase-Glo ATP luminescence, 1 h. Potency, µM (highest dose often 57.5 µM), inactives show at the highest dose activity change, negative = inhibition, most hits filed as inhibitors. actives 0.37% (n = 290,000); further: potency means the concentration at half of the fitted maximal effect; on the % scale 0 is the no-effect control and ±100 the full control effect
Target sequence (Q27686 whole entry, looked up): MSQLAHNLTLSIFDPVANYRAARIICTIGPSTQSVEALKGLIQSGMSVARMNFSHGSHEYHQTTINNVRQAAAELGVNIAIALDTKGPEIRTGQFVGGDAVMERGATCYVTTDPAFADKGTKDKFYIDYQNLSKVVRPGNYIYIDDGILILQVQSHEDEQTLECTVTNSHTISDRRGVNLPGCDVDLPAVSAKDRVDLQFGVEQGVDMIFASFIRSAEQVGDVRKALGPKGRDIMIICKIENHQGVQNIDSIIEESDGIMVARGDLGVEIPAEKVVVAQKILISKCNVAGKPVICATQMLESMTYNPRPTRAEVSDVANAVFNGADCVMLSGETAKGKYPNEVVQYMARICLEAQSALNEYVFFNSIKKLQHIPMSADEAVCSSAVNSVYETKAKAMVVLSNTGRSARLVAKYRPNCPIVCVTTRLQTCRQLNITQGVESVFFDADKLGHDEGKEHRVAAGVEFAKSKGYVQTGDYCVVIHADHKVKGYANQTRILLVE
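Screened at intermediate enzyme activity to detect both inhibitors and activators: LmPK at 0.1 nM, with a 0.5 nM enzyme column as activation reference. PEP 0.5 mM, ADP 0.1 mM; ATP detected by luminescence after 1 h.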
Shiga toxin inh – blocks Shiga toxin action in Vero cells; Vero cells, Shiga toxin protein synthesis inhibition reporter; inhibition, % at 38.7 µM; actives 9.2% (n = 290,000); AID 2315; in the data active means inhibition mostly above about 28%, no sharp cut-off; inactive means mostly below about 43%; further: 0% is about no effect
FBPA Giardia inh – inhibitors of Giardia lamblia fructose-1,6-bisphosphate aldolase; purified Giardia FBPA; AID 2451; Potency, µM (doses to about 59.6 µM), for the others: at the highest dose activity, negative = inhibition, hits mostly inhibitors; actives 0.71% (n = 290,000); further: potency means the concentration at half of the fitted maximal effect; on the % scale 0 is the no-effect control and ±100 the full control effect; nearly all actives have a fitted effect of over 55% in size
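40 nM FBPA preincubated 10 min at RT with compound (up to 57.5 uM final), then substrate plus GAPDH/TPI/NAD/arsenate coupling and diaphorase/resazurin added. Fluorescence read after 20 min at RT, 525/598 nm.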
CHX counter – counter-screen for Shiga toxin inhibitors: cycloheximide protein synthesis inhibition; actives 12% (n = 300,000); AID 2314; max response, %; cell reporter, cycloheximide protein synthesis inhibition counterscreen; in the data active means max response mostly above about 13%, no sharp cut-off; inactive means mostly below about 14%; further: read at 38.3 µM for the half of the compounds with a filed dose; 0% is about no effect
The depositor's hits bear a star; ? = inconclusive; nt = no result shown; ! = not active in a repeat. The entries come from a sample that favours hits as a whole. Unless noted, the call rests on the fitted dose curve; in most records, active means well fitted curve in the direction sought with a large enough effect; inconclusive means small, poorly fitted or top-dose-only effect, or another doubt; inactive means no such curve, though single readings can be large; an effect the other way counts as inactive or inconclusive.

SMILES | RE007 growth inh | TbPYK inhibitor | LmPK inh | Shiga toxin inh | FBPA Giardia inh | CHX counter
COc1cccc(N2CCN(C(=O)CN3CCSc4ccccc43)CC2)c1 | nt | 0% | nt | nt | nt | nt
COc1ccc(N2CCN(c3ncccn3)CC2)cc1 | 3% | 5% | -8% | 152* | -2% | 24*
Cc1ccc(Cn2ncc(Cl)c(Cl)c2=O)cc1 | 12% | 0% | 0% | 38 | 1% | 11
CC(=O)c1cn(CCCOc2ccccc2)c2ccccc12 | -8% | 0% | -3% | 21 | -14% | 21*
NC(=O)c1sc2nccc(Nc3ccccc3)c2c1N | 12% | ? | -28% | 49 | -16% | 15*
O=C(/C=C/c1ccccc1)NC(=S)Nc1ccccc1 | -1% | -2% | -3% | nt | 1% | 25*
Cc1c(C#N)c(O)n(C)c(=O)c1N=Nc1ccc(S(N)(=O)=O)cc1 | 6% | -4% | 1% | 108* | -30% | 27
CC(C)Cc1cc(C(=O)NCc2ccco2)no1 | 5% | -2% | 1% | 52* | 0% | 32*
CCc1ccc(NC(=O)C(Cc2ccccc2)NS(=O)(=O)c2ccc3c(c2)c(=O)n(C)c(=O)n3C)cc1 (configuration not stated) | nt | 5% | nt | nt | nt | nt
NS(=O)(=O)c1ccc(O)c(NC(=O)c2ccc([N+](=O)[O-])cc2)c1 | 2% | 29% | 2% | 68 | -2% | 22*
Cc1cc(NC(=O)c2cc(-c3ccccc3)on2)no1 | -17% | 0% | -9% | -11 | -2% | -4
c1nnc(NC2=NCCC2)s1 | 16% | -9% | 0% | -14 | -2% | -1
CC(C)[C@H](NC(=O)N1c2ccccc2NC(=O)[C@@H]1C(C)C)C(=O)N1CCC(C(=O)O)CC1 | -4% | -12% | -8% | 12 | 5% | 8.9*
CCC1(c2ccc(OC)cc2)NC(=O)N(C)C1=O (configuration not stated) | nt | nt | nt | 12 | 2% | -8
CC(=O)c1ccc(N2CCN(S(=O)(=O)c3c(C)nc4sc(C)cn4c3=O)CC2)cc1 | nt | -1% | nt | nt | nt | nt
COc1cc(NC(=O)C2CCN(c3nc4ccccc4nc3C(F)(F)F)CC2)cc(OC)c1 | nt | -4% | nt | nt | nt | nt
O=C(NN(C(=O)C1CC1)c1nc2ccccc2s1)C1CC1 | -16% | -1% | 5% | 60* | 0% | 46*
Cc1csc(SCC(=O)Nc2nnc(C)s2)n1 | -10% | -5% | 1% | 3 | ? | -2
CC1=CC(=O)[C@@H]2C[C@H]1C2(C)C | nt | nt | nt | nt | 6% | nt
Nc1nc2c(nc(Sc3ccc(Cl)cc3)n2C2OC(CO)C(O)C2O)c(=O)[nH]1 (configuration not stated) | nt | nt | nt | nt | 1% | nt
CCOc1ccc2nc(NC(=O)CCC(=O)c3cccs3)sc2c1 | 1% | -11% | -2% | 87* | -3% | 30*
O=C(CSc1ccc(-c2ccc(F)cc2)nn1)N1CCCCC1 | -2% | -26% | ? | 49* | -5% | 11
CC(=O)c1cccc(NC(=O)c2c(F)c(F)c(F)c(F)c2F)c1 | 2% | 2% | 1% | -10 | -1% | 7
CC(C)C(=O)Nc1nc2cc3c(cc2s1)OCO3 | 3% | 0% | -6% | 77* | -1% | 26*
COc1ccc2c(CN(C)c3ccccc3)cc(=O)oc2c1 | -18% | -3% | 13% | 48 | -23% | 22*
O=C(CN1C(=O)c2ccccc2C1=O)Nc1ccc(-c2nc3ccccc3o2)cc1 | 3% | -2% | 4% | 14 | 0% | 11
CC(C)=CC(=O)Nc1nnc(-c2ccccc2)s1 | -4% | -6% | 5% | 14* | -12% | 46*
CCCC[C@@H]1C[C@H]1C(NS(=O)(=O)c1cccc2cccnc12)c1ccc(-c2ccccc2)cc1 (some centres not stated) | nt | nt | nt | nt | -4% | nt
Cc1cc(C)n2c(SCC(C)C)nnc2n1 | 0% | 16% | 6% | 17 | 2% | 3
CSc1nc(-c2ccccc2)c(C#N)c(=O)[nH]1 | 4% | -28% | -3% | -10 | 9% | -4

Bioassay records: PubChem, National Center for Advancing Translational Sciences (NCATS)
